HSF1 activator: increases HSF-1 driven luciferase reporter signal; NIH3T3-HGL HSF-1 luciferase reporter, MG132, 8 h; 100% = twice DMSO control signal; activation, % at 9 µM; 300,000 tested, 1.7% active; AID 504408;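 active means mean replicate activation of at least 50% with a set share of replicates each reaching 50%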;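 further: 0% = median of the neutral control wells and 100% = twice that signal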
HSP90 inh: blocks HSP90-mediated luciferase refolding in reticulocyte lysate; Rabbit reticulocyte lysate, luciferase refolding luminescence, 3 h; inhibition, % at 5.6 µM; 290,000 tested, 0.91% active;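 active means inhibition above the screen-wide mean plus 3 SD, computed separately per campaign, cut at about 16% in these data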;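 further: 0% = DMSO wells and 100% = 60 µM geldanamycin wells; inhibitors lower the luminescence because luciferase stays unfolded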
NR0B1 inh: NR0B1 (DAX1) inhibition | 340,000 tested, 0.99% active | AID 504766 | inhibition, % at 6.75 µM | P51843 | HEK293 Gal4-DAX1 luciferase reporter, luminescence;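 active means inhibition above the mean over all tested compounds plus 3 SD, cut at about 4.2% in these data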;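 further: 0% = DAX1-transfected cells with DMSO and 100% = empty-vector control cells with DMSO; inhibition shows as a rise in luminescence from relieved DAX1 repression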
AHR act: human AHR activation | activation, % at 5 µM | P35869 | AID 2796 | AHR-responsive luciferase reporter cells, luminescence | 320,000 tested, 2.5% active; in the data active means activation above about 47%;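 further: 0% = vehicle wells and 100% = reference agonist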
Target sequence (P35869 whole entry, looked up): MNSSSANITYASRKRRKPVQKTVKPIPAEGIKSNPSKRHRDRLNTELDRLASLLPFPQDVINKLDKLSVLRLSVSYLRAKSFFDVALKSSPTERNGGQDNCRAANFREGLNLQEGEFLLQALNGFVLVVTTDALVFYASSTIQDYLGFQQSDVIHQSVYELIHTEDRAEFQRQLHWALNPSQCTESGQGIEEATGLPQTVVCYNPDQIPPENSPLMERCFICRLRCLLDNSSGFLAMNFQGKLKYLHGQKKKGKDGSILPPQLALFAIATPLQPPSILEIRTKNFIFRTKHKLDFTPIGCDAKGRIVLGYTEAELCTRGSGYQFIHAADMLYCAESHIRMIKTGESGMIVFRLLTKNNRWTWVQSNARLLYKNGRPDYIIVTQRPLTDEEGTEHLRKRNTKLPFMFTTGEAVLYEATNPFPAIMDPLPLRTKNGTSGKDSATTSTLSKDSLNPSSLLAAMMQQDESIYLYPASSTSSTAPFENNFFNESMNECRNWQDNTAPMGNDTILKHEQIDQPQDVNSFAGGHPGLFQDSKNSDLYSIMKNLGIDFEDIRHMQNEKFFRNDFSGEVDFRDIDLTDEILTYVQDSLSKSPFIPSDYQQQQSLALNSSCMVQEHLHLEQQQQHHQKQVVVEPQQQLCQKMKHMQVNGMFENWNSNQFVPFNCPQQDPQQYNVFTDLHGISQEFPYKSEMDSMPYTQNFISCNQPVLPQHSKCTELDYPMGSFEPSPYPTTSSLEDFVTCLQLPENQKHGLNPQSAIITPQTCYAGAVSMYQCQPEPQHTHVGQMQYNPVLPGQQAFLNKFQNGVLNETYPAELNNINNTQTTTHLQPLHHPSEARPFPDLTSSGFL
HSF1 inh: HSF1 inhibition. NIH3T3-HGL HSE-luciferase, MG132-induced, luminescence 8 h; hits give low values. activity change, negative = inhibition, % at 7.5 µM (by protocol). 300,000 tested, 0.77% active;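 active means more than half of replicate wells show activity change below -50%, luminescence cut by over half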;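 further: luciferase reports HSF-1 transcriptional activity via heat shock element; 0% = median of DMSO wells and -100% = zero luminescence signal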
FXN GAA850 act: increases GAA850 frataxin promoter reporter activity; HEK293 lucGAA850 FXN promoter luciferase reporter, 24 h; percent of 10 µM SAHA response; activation, % at 6 µM; 360,000 tested, 0.56% active; AID 540364;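 active means activation above the average of all compounds screened plus 3 SD, cutoff fixed separately per campaign, cut at about 7.5% in these data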;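 further: 0% = DMSO wells and 100% = 10 µM SAHA wells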
AHR act confirm: confirmation of human aryl hydrocarbon receptor activators | shares compounds with AHR act | human cells, AHR-responsive luciferase reporter, luminescence | activation, % at 9 µM | 2,300 tested, 87% active | AID 2845; in the data active means activation above about 49%;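 further: HepG2 hepatoma cells carrying a DRE-driven firefly luciferase reporter; 0% = vehicle wells and 100% = reference agonist wells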
PXR act counter: counter-screen for AHR activators: human PXR activators; 2,300 tested, 88% active; activation, % at 11.6 µM; AID 434939; shares compounds with AHR act; cell-based PXR reporter, luciferase luminescence; in the data active means activation above about 11%;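 further: human hepatoma DPX-2 cells expressing full-length human PXR; 0% = DMSO and 100% = reference agonist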
Starred values were filed as active, the others as inactive; · = not tested or not shown. In the library only some 5.9% were active in any assay of this set; here they are far more common.

SMILES	HSF1 activator	HSP90 inh	NR0B1 inh	AHR act	HSF1 inh	FXN GAA850 act	AHR act confirm	PXR act counter
O=C(NC(=O)c1ccccc1Cl)C(=O)Nc1ccc(Cl)cc1	3	-4	0	-5	2	0	·	·
Cc1ccc(S(=O)(=O)N2C[C@H]3N(C(=O)OC(C)C)N(C(=O)OC(C)C)C[C@H](OC(=O)NCC4CCCCC4)[C@@]3(O)C2)cc1	·	·	1	·	·	-9	·	·
Cc1cc2nn(-c3cccc4ccccc34)nc2cc1N	-3	1	0	82*	3	0	110*	21*
Cc1csc(NC(=O)CN2C(=O)COc3ccc(Cl)cc32)n1	-8	·	0	1	-1	1	·	·
Oc1c(C(c2ccc(F)cc2)N2CCc3ccccc3C2)sc2ncnn12 (stereo not given)	-8	-1	0	96*	5	-1	78*	34*
Cc1sc2nc(CSc3n[nH]c(N)n3)[nH]c(=O)c2c1C	18	0	·	-1	-3	0	·	·
CCNC(=O)O/N=C(\C)c1sc(-c2ccc(Cl)cc2)nc1C	60*	1	2	135*	34	2	135*	17*
COc1ccc(OC(=O)N(C)C[C@H]2OCc3cn(nn3)CCCC(=O)N([C@H](C)CO)C[C@@H]2C)cc1	·	·	0	·	·	-2	·	·
Cc1nnc2n1N=C(c1ccc(F)cc1F)CS2	·	·	0	3	·	2	·	·
COc1ccc2c(c1)c(C(=O)CN1CCOCC1)c(C)n2C	5	3	0	6	-4	1	·	·
C=CCNc1nc(=S)[nH]c2cc(OC)c(OC)cc12	0	2	-1	104*	-12	-2	75*	13*
CCc1ccc(C(=O)NC(=S)Nc2ccc3c(c2)OCCO3)cc1	24	-2	3	2	18	5	·	·
Cc1ccccc1N1CCN(C2CCCN(C(=O)c3cnsn3)C2)CC1 (stereo not given)	3	-5	0	-1	-1	1	·	·
CC1CCCN(C(=O)c2cc3c(-c4ccc(Cl)cc4)nn(C)c3s2)C1 (stereo not given)	-5	0	0	82*	-7	0	80*	23*
CCN(CC)CCC(=O)N1c2ccccc2CCc2ccc(NC(=O)OC)cc21	-3	-1	-1	6	-2	-1	·	·
CS(=O)(=O)Nc1ccc2c(c1)OCC(=O)N2Cc1ccccc1	40	6	1	2	17	-2	·	·
COc1ccc(N(CC(=O)NCCSCc2ccccc2C)S(=O)(=O)c2ccccc2)cc1	5	5	-1	-1	6	0	·	·
O=C(Cn1cnc2ccccc2c1=O)Nc1ccc2c(c1)OCO2	13	0	1	93*	-1	3	70*	17*
S=c1nc2ccccc2c2nc(-c3ccccc3)[nH]n12	25	-3	0	106*	9	6	129*	23*
Cn1ncc([N+](=O)[O-])c1C(=O)Nc1cccc(Cl)c1	4	2	2	99*	-4	0	107*	21*
Cc1cc(C)nc(N/N=C/c2cccc3ccccc23)n1	14	-4	1	89*	-1	4	32	34*
O=C(Nc1ccc(C(F)(F)F)cc1)c1ccc2nc[nH]c2c1	14	-2	3	106*	6	4	98*	10*
O=c1[nH]c2ccccc2c2nc3ccccn3c12	6	0	2	91*	4	5	117*	19*
COC(=O)c1ccccc1NC(=O)Cn1ccnc1	-2	-3	0	104*	-6	3	84*	·
c1ccc2c(-c3nc4ccccc4[nH]3)cccc2c1	·	·	-3	·	·	-4	·	·
SMILES	HSF1 activator	HSP90 inh	NR0B1 inh	AHR act	HSF1 inh	FXN GAA850 act	AHR act confirm	PXR act counter
CN(C)c1cc(-c2ccc(Br)cc2)oc(=O)c1Cl	28	1	·	85*	6	-2	70*	22*
CCOc1ccccc1C(=O)Nc1nnc(CC)s1	9	6	1	96*	1	3	70*	22*
COc1ccccc1CCC(=O)Nc1ccc2c(c1)c(=O)n(C)n2Cc1cccc(C(F)(F)F)c1	·	·	·	·	·	1	·	·
C=CCCCCCCCCC(=O)NN	4	2	-1	6	-7	-1	·	·
CCc1ccc(S(=O)(=O)/N=C2\C=CC(=O)c3ccccc32)cc1	-47	1	·	112*	-41	·	93*	164*
Fc1ccc(/C=N/NC(=S)Nc2cccnc2)cc1	48	2	0	105*	27	-2	53*	19*
CCn1c(C)cc(/C=C2/NC(=O)N(Cc3ccccc3F)C2=O)c1C	16	1	-1	84*	1	3	59*	162*
CCN(CC)S(=O)(=O)c1cccc(C(=O)Nc2ccc3c(c2)OCO3)c1	17	-2	-1	165*	10	0	103*	134*
COCCn1nnnc1C(c1ccc(OC)c(OC)c1)N1CCc2ccccc21 (stereo not given)	15	-2	0	7	7	4	·	·
CCOc1[nH]n(-c2ccccc2)c(=O)c1C=NCC(=O)OC	0	-1	-1	8	-4	2	·	·
CCc1ccc(S(=O)(=O)Nc2ccc(-c3nc4cccnc4s3)cc2)s1	-27	8	2	88*	-7	1	82*	20*
COc1cc(NC(=S)Nc2ncccc2C)cc(OC)c1OC	34	-2	1	106*	9	4	93*	67*
Cc1ccc(-c2nn(CCC#N)cc2C=C(C#N)C#N)cc1	6	-2	2	4	-6	5	·	·
Nc1nc(-c2ccccc2)nc(-c2ccccc2O)n1	41	1	0	84*	11	4	107*	13*
C[C@H](CO)N1C[C@H](C)[C@@H](CN(C)S(=O)(=O)c2cccc(C#N)c2)OCc2cnnn2CCCC1=O	·	·	1	·	·	1	·	·
Cc1ccc(/C=N/Nc2ccnc3cc(Cl)ccc23)c(C)c1	11	0	-2	87*	-8	-2	16	16*
COc1ccc2sc(-c3ccc(SC)cc3)c(-c3ccc(O)cc3)c2c1	·	·	-2	80*	·	1	84*	19*
CC(C)c1ccc(NC(=O)c2ccc(Br)o2)cc1	47	5	0	99*	19	-1	107*	35*
Cn1ccsc1=NC(=O)c1ccc(Cl)cc1	37	-3	1	88*	4	5	126*	25*
CC1CCN(c2oc(-c3cccc4ccccc34)nc2C#N)CC1	29	0	-1	4	3	3	·	·
CC(C)C(=O)N[C@@H]1c2ccccc2CC[C@H]1OCc1ccccc1	·	·	-1	·	·	0	·	·
